Laboratory results: ChEMBL document CHEMBL2218924, “A broad activity screen in support of a chemogenomic map for kinase signalling research and drug discovery” (Biochem J, 2013)

Tests used:
[1] = biological target: Mitogen-activated protein kinase 10 (Homo sapiens) (UniProt P53779); conditions: at 10 µM
[2] = biological target: Vascular endothelial growth factor receptor 2 (Homo sapiens) (UniProt P35968); conditions: at 1 µM
[3] = biological target: Vascular endothelial growth factor receptor 2 (Homo sapiens) (UniProt P35968); conditions: at 10 µM
[4] = biological target: LIM domain kinase 1 (Homo sapiens) (UniProt P53667); conditions: at 1 µM
[5] = biological target: LIM domain kinase 1 (Homo sapiens) (UniProt P53667); conditions: at 10 µM
[6] = biological target: T1, Serine/threonine-protein kinase STK11 (Homo sapiens) (UniProt Q15831); conditions: at 1 µM
T1 sequence (whole entry): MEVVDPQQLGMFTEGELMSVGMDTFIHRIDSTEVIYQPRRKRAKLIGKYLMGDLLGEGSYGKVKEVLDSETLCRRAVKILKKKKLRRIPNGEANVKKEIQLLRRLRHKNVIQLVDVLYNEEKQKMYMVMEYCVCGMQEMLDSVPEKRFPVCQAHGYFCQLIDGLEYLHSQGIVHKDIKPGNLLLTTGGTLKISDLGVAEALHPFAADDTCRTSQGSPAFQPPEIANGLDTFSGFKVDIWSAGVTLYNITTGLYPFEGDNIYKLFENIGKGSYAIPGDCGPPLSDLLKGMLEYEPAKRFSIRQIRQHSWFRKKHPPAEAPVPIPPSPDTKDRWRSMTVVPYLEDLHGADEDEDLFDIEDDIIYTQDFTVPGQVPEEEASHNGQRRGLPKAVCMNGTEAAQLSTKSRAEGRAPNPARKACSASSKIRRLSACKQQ

[7] = biological target: T1, Serine/threonine-protein kinase STK11 (Homo sapiens); conditions: at 10 µM
[8] = biological target: Serine/threonine-protein kinase 10 (Homo sapiens) (UniProt O94804); conditions: at 10 µM
[9] = biological target: Tyrosine-protein kinase Lck (Homo sapiens) (UniProt P06239); conditions: at 1 µM
[10] = biological target: Tyrosine-protein kinase Lck (Homo sapiens) (UniProt P06239); conditions: at 10 µM
[11] = biological target: Tyrosine-protein kinase Lck (Homo sapiens) (UniProt P06239); conditions: at 1 µM; remark: listed apart in the source
[12] = biological target: Tyrosine-protein kinase Lck (Homo sapiens) (UniProt P06239); conditions: at 10 µM; remark: listed apart in the source
[13] = biological target: Tyrosine-protein kinase Lyn (Homo sapiens) (UniProt P07948); conditions: at 1 µM
[14] = biological target: Tyrosine-protein kinase Lyn (Homo sapiens) (UniProt P07948); conditions: at 10 µM
[15] = biological target: Mitogen-activated protein kinase 1 (Homo sapiens) (UniProt P28482); conditions: at 1 µM
[16] = biological target: Mitogen-activated protein kinase 1 (Homo sapiens) (UniProt P28482); conditions: at 10 µM
[17] = biological target: MAP kinase-activated protein kinase 2 (Homo sapiens) (UniProt P49137); conditions: at 1 µM
[18] = biological target: Serine/threonine-protein kinase 10 (Homo sapiens) (UniProt O94804); conditions: at 1 µM
[19] = biological target: Mitogen-activated protein kinase 3 (Homo sapiens) (UniProt P27361); conditions: at 1 µM
[20] = biological target: Mitogen-activated protein kinase 3 (Homo sapiens) (UniProt P27361); conditions: at 10 µM

Sequence of Tyrosine-protein kinase Lyn (Homo sapiens) (P07948 2-512 limits assumed): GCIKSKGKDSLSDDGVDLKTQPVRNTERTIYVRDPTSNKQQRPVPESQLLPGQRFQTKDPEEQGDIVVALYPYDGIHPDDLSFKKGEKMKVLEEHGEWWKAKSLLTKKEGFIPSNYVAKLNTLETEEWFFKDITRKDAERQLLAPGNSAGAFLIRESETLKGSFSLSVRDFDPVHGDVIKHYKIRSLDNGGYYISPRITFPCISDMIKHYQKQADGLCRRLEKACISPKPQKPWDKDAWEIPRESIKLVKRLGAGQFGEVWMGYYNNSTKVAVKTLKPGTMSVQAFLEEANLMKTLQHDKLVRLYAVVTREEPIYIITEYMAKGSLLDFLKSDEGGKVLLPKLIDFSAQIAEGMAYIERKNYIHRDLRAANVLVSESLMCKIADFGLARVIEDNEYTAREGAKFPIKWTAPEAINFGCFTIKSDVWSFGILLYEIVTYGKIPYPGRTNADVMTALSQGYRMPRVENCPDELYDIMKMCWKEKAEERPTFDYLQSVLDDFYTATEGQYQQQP
Sequence of Mitogen-activated protein kinase 1 (Homo sapiens) (P28482 whole entry): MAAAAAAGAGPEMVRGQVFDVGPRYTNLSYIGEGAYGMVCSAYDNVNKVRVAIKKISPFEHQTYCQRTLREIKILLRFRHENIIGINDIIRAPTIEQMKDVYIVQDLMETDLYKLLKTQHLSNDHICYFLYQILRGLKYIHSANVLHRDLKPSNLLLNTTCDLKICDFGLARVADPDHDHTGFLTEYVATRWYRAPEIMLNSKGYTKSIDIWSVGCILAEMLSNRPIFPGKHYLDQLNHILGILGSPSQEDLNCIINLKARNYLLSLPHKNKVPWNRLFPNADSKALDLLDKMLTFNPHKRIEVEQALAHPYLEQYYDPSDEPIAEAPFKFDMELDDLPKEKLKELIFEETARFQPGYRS
Sequence of LIM domain kinase 1 (Homo sapiens) (P53667 whole entry, looked up, the tested form may be a part): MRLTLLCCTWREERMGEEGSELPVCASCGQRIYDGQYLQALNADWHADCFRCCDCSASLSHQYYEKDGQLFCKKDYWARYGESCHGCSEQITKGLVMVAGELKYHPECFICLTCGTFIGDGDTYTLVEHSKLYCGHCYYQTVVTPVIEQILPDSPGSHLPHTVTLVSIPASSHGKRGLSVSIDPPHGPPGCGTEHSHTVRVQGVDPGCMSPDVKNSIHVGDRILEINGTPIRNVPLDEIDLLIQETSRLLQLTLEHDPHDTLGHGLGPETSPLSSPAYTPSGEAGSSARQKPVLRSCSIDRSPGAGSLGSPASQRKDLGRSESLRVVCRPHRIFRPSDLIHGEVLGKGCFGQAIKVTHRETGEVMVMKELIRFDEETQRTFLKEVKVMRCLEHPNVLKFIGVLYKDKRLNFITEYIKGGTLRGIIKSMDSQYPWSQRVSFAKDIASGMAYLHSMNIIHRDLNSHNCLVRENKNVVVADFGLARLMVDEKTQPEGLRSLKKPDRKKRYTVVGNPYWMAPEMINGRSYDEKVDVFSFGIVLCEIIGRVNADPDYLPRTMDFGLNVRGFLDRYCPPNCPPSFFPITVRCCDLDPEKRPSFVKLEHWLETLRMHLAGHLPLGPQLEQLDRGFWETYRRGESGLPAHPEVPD
Sequence of Tyrosine-protein kinase Lck (Homo sapiens) (P06239 2-509 limits assumed): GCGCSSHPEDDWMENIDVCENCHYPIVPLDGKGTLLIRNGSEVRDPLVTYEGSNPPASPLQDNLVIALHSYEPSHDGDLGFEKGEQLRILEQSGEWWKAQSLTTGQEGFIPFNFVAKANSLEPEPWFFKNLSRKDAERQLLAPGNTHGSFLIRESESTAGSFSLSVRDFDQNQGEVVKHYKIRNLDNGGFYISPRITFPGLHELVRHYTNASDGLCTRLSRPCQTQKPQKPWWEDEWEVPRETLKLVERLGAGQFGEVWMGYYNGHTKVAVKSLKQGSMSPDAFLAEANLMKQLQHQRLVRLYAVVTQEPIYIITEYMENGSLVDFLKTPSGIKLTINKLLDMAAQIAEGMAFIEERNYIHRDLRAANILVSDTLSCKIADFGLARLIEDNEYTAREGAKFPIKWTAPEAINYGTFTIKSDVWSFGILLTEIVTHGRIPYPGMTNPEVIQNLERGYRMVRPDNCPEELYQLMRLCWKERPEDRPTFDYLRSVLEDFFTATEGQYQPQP
Sequence of Serine/threonine-protein kinase 10 (Homo sapiens) (O94804 whole entry, looked up): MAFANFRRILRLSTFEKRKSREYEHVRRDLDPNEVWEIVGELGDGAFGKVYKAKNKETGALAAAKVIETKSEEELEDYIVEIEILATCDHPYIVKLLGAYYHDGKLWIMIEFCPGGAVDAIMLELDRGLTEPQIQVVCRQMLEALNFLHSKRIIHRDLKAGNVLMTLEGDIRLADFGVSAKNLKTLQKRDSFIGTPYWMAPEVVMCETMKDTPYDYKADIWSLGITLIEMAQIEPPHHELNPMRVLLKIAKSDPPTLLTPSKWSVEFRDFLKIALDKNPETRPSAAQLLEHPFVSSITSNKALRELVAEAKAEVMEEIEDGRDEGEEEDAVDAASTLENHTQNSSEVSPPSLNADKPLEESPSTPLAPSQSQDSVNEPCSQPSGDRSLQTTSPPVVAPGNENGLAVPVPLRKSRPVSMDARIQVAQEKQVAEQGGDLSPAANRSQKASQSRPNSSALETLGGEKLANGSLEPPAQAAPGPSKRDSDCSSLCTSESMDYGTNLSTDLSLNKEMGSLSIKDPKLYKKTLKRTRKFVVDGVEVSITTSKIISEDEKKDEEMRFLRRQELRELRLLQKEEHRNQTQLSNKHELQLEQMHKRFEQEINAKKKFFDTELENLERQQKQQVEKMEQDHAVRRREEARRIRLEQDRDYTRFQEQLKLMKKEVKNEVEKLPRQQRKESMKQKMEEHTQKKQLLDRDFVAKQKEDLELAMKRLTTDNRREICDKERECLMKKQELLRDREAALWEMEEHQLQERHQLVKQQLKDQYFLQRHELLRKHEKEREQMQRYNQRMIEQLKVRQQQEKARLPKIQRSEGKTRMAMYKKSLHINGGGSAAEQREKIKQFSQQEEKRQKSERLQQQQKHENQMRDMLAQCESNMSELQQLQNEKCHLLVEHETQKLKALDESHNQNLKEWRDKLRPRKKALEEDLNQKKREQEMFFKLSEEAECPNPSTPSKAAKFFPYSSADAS
Sequence of Mitogen-activated protein kinase 3 (Homo sapiens) (P27361 whole entry): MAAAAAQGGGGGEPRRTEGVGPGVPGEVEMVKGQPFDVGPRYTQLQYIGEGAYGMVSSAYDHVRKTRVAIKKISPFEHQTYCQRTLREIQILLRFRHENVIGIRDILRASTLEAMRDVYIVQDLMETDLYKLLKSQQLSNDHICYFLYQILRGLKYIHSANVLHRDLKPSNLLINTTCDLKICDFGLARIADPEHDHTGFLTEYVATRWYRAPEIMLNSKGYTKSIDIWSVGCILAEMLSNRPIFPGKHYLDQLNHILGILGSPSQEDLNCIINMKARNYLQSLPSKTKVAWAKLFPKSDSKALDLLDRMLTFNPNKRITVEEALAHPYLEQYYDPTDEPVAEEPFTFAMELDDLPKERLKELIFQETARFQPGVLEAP
Sequence of MAP kinase-activated protein kinase 2 (Homo sapiens) (P49137 whole entry, looked up): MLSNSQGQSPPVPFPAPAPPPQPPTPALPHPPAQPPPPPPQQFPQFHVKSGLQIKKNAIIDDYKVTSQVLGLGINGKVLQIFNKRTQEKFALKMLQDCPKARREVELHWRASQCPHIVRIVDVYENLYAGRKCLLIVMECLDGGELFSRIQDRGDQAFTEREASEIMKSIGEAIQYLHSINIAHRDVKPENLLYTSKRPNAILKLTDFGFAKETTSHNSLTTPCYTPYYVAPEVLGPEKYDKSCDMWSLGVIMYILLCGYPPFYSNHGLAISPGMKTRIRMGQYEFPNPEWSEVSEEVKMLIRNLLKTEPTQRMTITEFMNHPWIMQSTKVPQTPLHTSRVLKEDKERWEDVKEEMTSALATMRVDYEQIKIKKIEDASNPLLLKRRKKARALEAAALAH
Sequence of Mitogen-activated protein kinase 10 (Homo sapiens) (P53779 whole entry): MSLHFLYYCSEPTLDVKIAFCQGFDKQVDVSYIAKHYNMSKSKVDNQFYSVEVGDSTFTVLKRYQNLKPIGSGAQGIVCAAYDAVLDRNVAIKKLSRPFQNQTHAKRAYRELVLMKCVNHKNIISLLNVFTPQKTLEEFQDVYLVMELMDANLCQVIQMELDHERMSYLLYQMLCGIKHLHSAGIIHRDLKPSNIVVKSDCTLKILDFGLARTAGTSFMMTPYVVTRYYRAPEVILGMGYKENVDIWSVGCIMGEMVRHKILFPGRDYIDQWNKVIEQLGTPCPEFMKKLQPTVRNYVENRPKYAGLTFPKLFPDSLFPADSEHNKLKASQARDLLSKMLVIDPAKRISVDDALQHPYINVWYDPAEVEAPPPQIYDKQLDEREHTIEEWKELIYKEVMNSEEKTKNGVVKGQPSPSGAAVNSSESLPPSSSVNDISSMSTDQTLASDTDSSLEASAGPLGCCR

Row | Compound | residual activity [1] [%] | residual activity [2] [%] | residual activity [3] [%] | residual activity [4] [%] | residual activity [5] [%] | residual activity [6] [%] | residual activity [7] [%] | residual activity [8] [%] | residual activity [9] [%] | residual activity [10] [%] | residual activity [11] [%] | residual activity [12] [%] | residual activity [13] [%] | residual activity [14] [%] | residual activity [15] [%] | residual activity [16] [%] | residual activity [17] [%] | residual activity [18] [%] | residual activity [19] [%] | residual activity [20] [%]
1 | CCCCc1c(-c2ccc(OC)cc2)[nH]c2nccnc12 | 41 | 73 | 68 | 50 | 57 | 108 | 101 | 110 | 55 | 63 | 63 | 82 | 37 | 11 | 117 | 105 | 89 |  |  | 
2 | CC(C)c1nn(-c2c(Cl)cccc2Cl)c2nc(Cc3ccc(OCCO)cc3)[nH]c(=O)c12 | 29 | 98 | 89 | 102 | 84 | 90 | 48 | 55 | 104 | 85 |  | 88 | 81 | 36 |  | 89 | 80 | 55 | 94 | 73
3 | Cn1c2ccccc2c2c3c(c4c5ccccc5n(CCC#N)c4c21)CNC3=O | 9 | 7 | 6 | 48 | 20 | 82 | 96 | 8 |  |  |  |  | 21 | 9 | 48 | 44 |  | 21 | 52 | 
4 | Cn1sc(=O)n(Cc2ccccc2)c1=O | 94 | 99 | 91 | 86 | 79 | 97 | 93 | 95 |  |  |  |  | 82 | 92 | 95 | 92 | 72 | 95 | 83 | 92
5 | Nc1nc(Nc2ccc(S(N)(=O)=O)cc2)nn1C(=O)c1c(F)cccc1F | 12 | 33 | 4 | 12 | 2 | 99 | 95 | 6 | 58 | 29 | 66 | 18 | 40 | 11 |  |  |  | 17 | 102 | 
6 | Nc1ncnc2c1c(-c1ccc(Oc3ccccc3)cc1)cn2C1CCCC1 | 81 | 24 | 3 | 72 | 13 | 105 | 91 | 38 | 1 | -1 | -3 | 2 | 0 | 1 | 106 | 93 | 82 | 73 | 76 | 66
7 | O=C1NC(=O)c2c1c1c3ccccc3[nH]c1n1cncc21 | 11 | 10 | 8 | 71 | 48 | 84 | 62 | 58 | 61 | 49 | 72 | 47 | 57 | 19 |  | 98 | 79 | 70 | 86 | 90
8 | O=C1NC(=O)C(c2cn(CCCn3ccnc3)c3ccccc23)=C1Nc1ccccc1 | 68 | 73 | 22 |  | 41 | 100 | 103 | 6 | 130 | 65 |  | 66 |  | 39 | 104 | 110 | 100 | 21 |  | 70
9 | Cc1cc(C)c(/C=C2\C(=O)Nc3ccccc32)[nH]1 |  | 4 | 2 |  |  |  |  | 45 |  |  |  |  | 46 | 8 | 98 | 101 | 100 |  |  | 
10 | O=C1Cc2c([nH]c3ccc([N+](=O)[O-])cc23)-c2ccccc2N1 | 66 | 52 | 42 |  |  |  |  | 110 | 22 |  | 76 | 45 | 6 | 5 | 109 |  | 69 | 102 |  | 
11 | COc1cc2nccc(Oc3ccc(NC(=O)Nc4cc(C)on4)c(Cl)c3)c2cc1OC |  |  |  | 67 | 14 | 99 | 101 | 8 | 3 | 1 | -2 | 1 | -1 | 2 | 103 | 104 |  | 8 |  | 
12 | NC(=O)c1ccc(-c2nc(-c3ccc4c(c3)OCCO4)c(-c3ccccn3)[nH]2)cc1 |  |  |  |  |  |  |  | 68 |  |  |  |  | 83 |  |  |  |  | 65 | 96 | 
13 | O=C1C(Cl)=C(N2C(=O)CCC2=O)C(=O)c2ccccc21 | 94 |  |  | 88 | 81 | 94 | 89 | 90 | 76 | 99 |  | 93 | 87 | 84 |  |  | 69 | 95 | 102 | 91
14 | N#C/C(=C\c1ccc(O)c(O)c1)C(=O)NCc1ccccc1 | 72 |  | 87 |  |  | 102 | 100 |  |  |  |  |  |  | 70 |  |  | 85 |  | 77 | 65
